Measurements reported in PubChem BioAssay (NCI).
Several values for one entry are separate records, joined by “and”; a condition that tells them apart may be missing. Equal values may be shown once. Compounds without any hit were thinned out: in the full panel of roughly 83,000, 20% have a hit.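 In brief: 96-well plates, 48 h treatment, single concentration, percent growth endpoint.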 Activity calls are given as the source filed them. Rule for the calls: active = growth percent below 10; inactive = the rest.

Key:
Experiment in all cases: NCI-60 one-dose screen, 48 h (100 = growth as untreated, 0 = no growth, -100 = all killed)
Details in all cases: 10 µM
[1] = system: K-562 leukemia
[2] = system: RXF 393 renal
[3] = system: UACC-257 melanoma
[4] = system: LOX IMVI melanoma
[5] = system: SK-MEL-28 melanoma
[6] = system: SK-MEL-2 melanoma
[7] = system: SN12C renal
[8] = system: TK-10 renal
[9] = system: CAKI-1 renal
[10] = system: A498 renal
[11] = system: RPMI-8226 leukemia
[12] = system: OVCAR-3 ovarian
[13] = system: BT-549 breast
[14] = system: MDA-MB-435 melanoma
[15] = system: HCC-2998 colon
[16] = system: HOP-92 NSCLC
[17] = system: MALME-3M melanoma

Measured: growth

NC1CCc2cc(O)c(O)cc2C1 (configuration not stated)
inactive: [2] 81.9% | [3] 103% | [4] 70.9% | [5] 87.1% | [6] 97.7% | [7] 90.5% | [8] 94.6% | [9] 94.1% | [10] 71.9% | [11] 17.2% | [12] 101% | [13] 86.3% | [14] 81.4% | [15] 46.2%
active: [1] 1.68%

C/C=C/CC(C)C(O)[C@H](NC(=O)[C@@H]1CCCN1C(=O)C(C)(C)NC(=O)CCCCCCCCC)C(=O)N[C@@](C)(CC)C(=O)N[C@@H](CCC(N)=O)C(=O)N[C@H](CCC(N)=O)C(=O)NC(C)(C)C(=O)NC(C)(C)C(=O)N[C@@H](CCC(N)=O)C(=O)N[C@H](CC(C)C)C(=O)N[C@H](CO)CC(C)C (some centres not stated)
-17.8% (active) and 16.5% (inactive): [1]
active: [17] -65.1% and -22% | [3] -66.9% and 3.39% | [4] -57.3% and 1.46% | [5] -92.6% and -78.4% | [13] -33.5% | [14] -84.2% and -6.26%
-40.8% (active) and 38.8% (inactive): [10]
-12% (active) and 13.2% (inactive): [15]
7.09% (active) and 29.1% (inactive): [11]
-61.8% (active) and 31.5% (inactive): [2]
inactive: [6] 13.2% and 89.1% | [7] 18.6% and 12.1% | [8] 59.9% and 97.1% | [9] 13.1% and 44.1% | [12] 76.2%
7.21% (active) and 76.4% (inactive): [16]

COc1cccc2c1cc([N+](=O)[O-])c1c(C(=O)O)cc3c(c12)OCO3
inactive: [16] 95.3% | [1] 97.6% | [17] 95.9% | [2] 104% | [4] 100% | [5] 112% | [6] 108% | [7] 113% | [8] 100% | [9] 87.1% | [10] 114% | [11] 97.7% | [12] 126% | [13] 120% | [14] 107% | [15] 91.3%

CCCCCCCCCC(=O)N[C@@](C)(CC)C(=O)N1CCC[C@H]1C(=O)N[C@@H](CC(C)C)C(=O)N[C@@](C)(CC)C(=O)N[C@@H](CCC(N)=O)C(=O)N[C@H](CCC(N)=O)C(=O)NC(C)(C)C(=O)NC(C)(C)C(=O)N[C@@H](CCC(N)=O)C(=O)N[C@H](CC(C)C)C(=O)N[C@H](CO)CC(C)C
-15.6% (active) and 21.9% (inactive): [1]
active: [16] -93.1% and -69.1% | [17] -89.7% and -98.6% | [2] -89.1% and -89.3% | [3] -88.1% and -80.1% | [4] -87.8% and -92.7% | [5] -97.1% and -100% | [6] -90.7% and -86% | [7] -86.9% and -98.8% | [8] -73.6% and -83.4% | [9] -92.4% and -100% | [10] -92.4% and -81.1% | [11] -53.6% and -31.8% | [12] -74.5% | [13] -91% and -85.5% | [14] -94% and -97.5% | [15] -87.4% and -89.4%

COc1cc2c(cc1OC)[C@@H]1N(CC2)C(=O)c2ccccc2[C@@]1(C)C(=O)O
inactive: [16] 123% | [1] 105% | [17] 64.6% | [2] 127% | [3] 107% | [4] 105% | [5] 113% | [6] 109% | [7] 102% | [8] 107% | [9] 101% | [10] 89.4% | [11] 110% | [12] 122% | [13] 108% | [14] 103% | [15] 110%

CC1=C[C@H]2O[C@@H]3C[C@H]4OC(=O)/C=C\C=C\[C@H]([C@@H](C)O)OCC/C(C)=C/C(=O)OC[C@@]2(CC1)[C@]4(C)[C@]31CO1
active: [16] -19.1% | [1] -6.8% | [17] -65.9% | [2] -70.5% | [4] -81.1% | [5] -38.6% | [6] -61.1% | [7] -16.1% | [8] -24.5% | [10] -80.8% | [11] -30.5% | [12] -19.2% | [13] -28.6% | [14] -83.5% | [15] -55.6%
